Test [1] relates to Vero E6 infected with SARS-CoV-2. Kind of test: morphology score (similarity to uninfected cells); higher = more like uninfected cells. As to conditions: 24 h.
Test [2] has the same test system. The test can be described thus: SARS-CoV-2 infection rate relative to infected DMSO; higher = more infection, active = 60 or less. As to conditions: 24 h.

Experimental findings from the supplement of paper PMC13380429 are described below.

Consider `CC(=O)OCC(=O)[C@@]1(O)CC[C@H]2[C@@H]3CCC4=CC(=O)CC[C@]4(C)[C@H]3[C@@H](O)C[C@@]21C` [hydrocortisone-acetate] (10 µM), for which, in test [1], the morphology score was -0.00868. The SARS-CoV-2 infection rate in test [2] was 110% (inactive).
In turn, `Oc1cccc2cccnc12` [oxyquinoline] (10 µM) gave a morphology score in test [1] of 0.202. In addition, the SARS-CoV-2 infection rate in test [2] was 93.5% (inactive).
On to `Cc1c(N)cccc1Cn1ccc(OCCc2cccs2)cc1=O` (10 µM), for which, in test [1], the morphology score is 0.0738. Also, the SARS-CoV-2 infection rate in test [2] is 102% (inactive).
On the same counts, the results for `CCOc1nc2cccc(C(=O)O)c2n1Cc1ccc(-c2ccccc2-c2nnn[nH]2)cc1` [candesartan] (10 µM) are 0.175 and 105% (inactive).
On the same counts, the results for `CC(C)(C)c1ccc(-c2nc3ccccc3[nH]2)cc1` (10 µM) are 0.557 and 64% (inactive).
The matching figures for `OC(c1ccccc1)(c1ccccc1)C1CCNCC1` [azacyclonol] (10 µM): -0.109 and 110% (inactive).
The molecule `CCS(=O)(=O)N1CCC[C@@H]2CN3CCc4cc(OC)ccc4[C@@H]3C[C@@H]21` (10 µM) displayed a morphology score in test [1] of 0.0669. In addition, the SARS-CoV-2 infection rate in test [2] was 102% (inactive).
For the molecule `CC12CCC(C(Br)C1=O)C2(C)C` (configuration not stated) [3-bromocamphor] (10 µM), the morphology score in test [1] was -0.0927. In addition, the SARS-CoV-2 infection rate in test [2] was 106% (inactive).
`N=C(N)S/C=C\C(=O)O` (10 µM) displayed a morphology score in test [1] of 0.101. Also, the SARS-CoV-2 infection rate in test [2] was 108% (inactive).
The matching figures for `CNCCc1ccc(O)c(O)c1` [deoxyepinephrine] (10 µM): 0.0423 and 106% (inactive).
On the same counts, the results for `Cc1cc2nc3c(=O)[nH]c(=O)nc-3n(C[C@H](O)[C@H](O)[C@H](O)COP(=O)(O)O)c2cc1C` [riboflavin-5-phosphate-sodium] (10 µM) are 0.173 and 102% (inactive).
The matching figures for `CCCC[C@]1(CC)CS(=O)(=O)c2cc(CNC(CC(=O)O)CC(=O)O)c(OC)cc2[C@@H](c2ccccc2)N1` (10 µM): 0.0912 and 90.5% (inactive).
As to `CC(CCc1ccc(O)cc1)NCCc1ccc(O)c(O)c1` (configuration not stated) [dobutamine] (10 µM), the morphology score in test [1] was -0.179. The SARS-CoV-2 infection rate in test [2] is 113% (inactive).
The molecule `COc1cc2c(c(OC)c1OC)-c1c(cc3c(c1OC)OCO3)CC(C)C(C)C2` (configuration not stated) [schisandrin-B] (10 µM) displayed a morphology score in test [1] of 0.244. The SARS-CoV-2 infection rate in test [2] was 99.5% (inactive).
`O=C(Oc1cc(S(=O)(=O)c2ccccc2)ccc1[N+](=O)[O-])c1ccc(Cl)cc1` (10 µM) returned a morphology score in test [1] of 0.245. Moreover, the SARS-CoV-2 infection rate in test [2] was 104% (inactive).
In test [1], `O=C1C(O)=C([C@H]2CC[C@H](c3ccc(Cl)cc3)CC2)C(=O)c2ccccc21` [atovaquone] (0.833333 µM) came in with a morphology score of 0.028. Also, the SARS-CoV-2 infection rate in test [2] is 106% (inactive).
With `CC(=O)NC[C@H]1CN(c2ccc(N3CCOCC3)c(F)c2)C(=O)O1` [linezolid] (10 µM), the morphology score in test [1] is 0.0235. The SARS-CoV-2 infection rate in test [2] is 112% (inactive).
In turn, `O=C1c2ccccc2C(Cc2ccnc(F)c2)(Cc2ccnc(F)c2)c2ccccc21` (10 µM) came in with a morphology score in test [1] of -0.17. The SARS-CoV-2 infection rate in test [2] was 113% (inactive).
In test [1], `COC(=O)C1=C(C)NC(C)=C(C(=O)O[C@H]2CCN(Cc3ccccc3)C2)[C@H]1c1cccc([N+](=O)[O-])c1` [barnidipine] (10 µM) yielded a morphology score of -0.0592. Further, in test [2], the SARS-CoV-2 infection rate was 112% (inactive).
In turn, `CCCCCCCCCCC(C)(C)C(=O)Nc1c(OC)cc(OC)cc1OC` (10 µM) showed a morphology score in test [1] of -0.024. In test [2], the SARS-CoV-2 infection rate is 111% (inactive).
For `CCC1NC(=O)c2cc(S(N)(=O)=O)c(Cl)cc2N1` (configuration not stated) [quinethazone] (10 µM), in test [1], the morphology score stood at 0.339. The SARS-CoV-2 infection rate in test [2] is 88% (inactive).
`COc1ncc2cc(C(=O)Nc3cc(C(=O)NCc4cccc(Cl)c4)ccc3Cl)c(=O)[nH]c2n1` (10 µM) had a morphology score in test [1] of -0.0693. In addition, the SARS-CoV-2 infection rate in test [2] is 110% (inactive).
The matching figures for `COC(=O)/C=C/C(=O)N[C@@H]1CC[C@@]2(O)[C@H]3Cc4ccc(O)c5c4[C@@]2(CCN3CC2CC2)[C@H]1O5` [beta-funaltrexamine] (10 µM): 0.0225 and 99% (inactive).
On the same counts, the results for `CC[N+](C)(CC)CCOC(=O)C(O)(c1ccccc1)C1CCCCC1` (configuration not stated) [oxyphenonium] (10 µM) are 0.00163 and 102% (inactive).
The matching figures for `CC(=O)Nc1ccc(O)cc1` [paracetamol] (10 µM): -0.0685 and 103% (inactive).
Regarding `Clc1ccc(C(c2ccc(Cl)cc2)C(Cl)(Cl)Cl)cc1` (10 µM), the morphology score in test [1] was found to be 0.0848. Moreover, in test [2], the SARS-CoV-2 infection rate is 106% (inactive).
On the same counts, the results for `CN(C(=O)c1c(O)c2ccccc2n(C)c1=O)c1ccccc1` [roquinimex] (10 µM) are 0.211 and 94.5% (inactive).
On the same counts, the results for `C[C@]1(Cn2ccnn2)[C@H](C(=O)O)N2C(=O)C[C@H]2S1(=O)=O` [tazobactam] (10 µM) are 0.0668 and 108% (inactive).
The matching figures for `C=CCN1CCc2nc(N)sc2CC1` [talipexole] (10 µM): -0.1 and 104% (inactive).
`COc1ccc(/C=C\c2cc(OC)c(OC)c(OC)c2)cc1O` [combretastatin-A-4] (10 µM) came in with a morphology score in test [1] of 0.000765. Moreover, the SARS-CoV-2 infection rate in test [2] was 98.5% (inactive).
The matching figures for `CNC(=O)[C@@H](Cc1ccccc1)N(C)C(=O)[C@@H](Cc1ccc2ccccc2c1)N(C)C(=O)/C=C/CC(C)(C)N` [tabimorelin] (10 µM): -0.00047 and 112% (inactive).
The matching figures for `CC(=O)OCC(=O)[C@@]1(O)[C@@H](C)C[C@H]2[C@@H]3CCC4=CC(=O)C=C[C@]4(C)[C@@]3(F)[C@@H](O)C[C@@]21C` [betamethasone-acetate] (10 µM): -0.021 and 114% (inactive).
Turning to `CC(C)SC(=N)N` [S-isopropylisothiourea] (10 µM), the morphology score in test [1] turned out to be 0.0211. Further, the SARS-CoV-2 infection rate in test [2] is 105% (inactive).
The matching figures for `CNC(=C[N+](=O)[O-])NCCSCc1ccc(CN(C)C)o1` [ranitidine] (10 µM): -0.0967 and 111% (inactive).
`COc1ccnc(C[S+]([O-])c2nc3cc(OC(F)F)ccc3[nH]2)c1OC` (configuration not stated) [pantoprazole] (10 µM) came in with a morphology score in test [1] of -0.142. In addition, the SARS-CoV-2 infection rate in test [2] is 104% (inactive).
Consider `O=C(O)CCc1nc(-c2ccccc2)c(-c2ccccc2)o1` [oxaprozin] (10 µM), for which, in test [1], the morphology score is -0.00592. The SARS-CoV-2 infection rate in test [2] was 116% (inactive).
`Cc1ccc(Cl)c(Nc2ccccc2C(=O)O)c1Cl` [meclofenamic-acid] (10 µM): the morphology score in test [1] turned out to be 0.0323. Also, in test [2], the SARS-CoV-2 infection rate is 108% (inactive).
The matching figures for `O=C(NCc1ccncc1)C12CC3CC(C1)CC(c1ccc(Cl)cc1)(C3)C2` (10 µM): 0.00848 and 97% (inactive).
In test [1], `C=CC[C@]1(O)CC[C@H]2[C@@H]3CCC4=CCCC[C@@H]4[C@H]3CC[C@@]21C` [allylestrenol] (10 µM) came in with a morphology score of 0.0416. Further, the SARS-CoV-2 infection rate in test [2] is 92.5% (inactive).
The matching figures for `O=C1c2cccnc2OC[C@@H]2CCCN12` (10 µM): -0.0333 and 108% (inactive).
Consider `CC(C)Cn1cnc2c(N)nc3ccccc3c21` [imiquimod] (10 µM), for which, in test [1], the morphology score is 0.0803. Also, in test [2], the SARS-CoV-2 infection rate is 106% (inactive).
The matching figures for `Oc1cc2c(cc1O)[C@H]1c3ccccc3CN[C@@H]1CC2` (racemic) [dihydrexidine] (10 µM): -0.0209 and 101% (inactive).
On the same counts, the results for `C#C[C@]1(OC(C)=O)CC[C@H]2[C@@H]3CCC4=C[C@@H](OC(C)=O)CC[C@@H]4[C@H]3CC[C@@]21C` [ethynodiol-diacetate] (10 µM) are -0.0396 and 113% (inactive).
Regarding `c1ccc2c(c1)Sc1ccccc1N2C[C@H]1CN2CCC1CC2` [levomequitazine] (10 µM), in test [1], the morphology score was found to be 0.0894. Further, in test [2], the SARS-CoV-2 infection rate was 86% (inactive).
Molecule `COc1ccc(CN2C(=O)C(=O)c3cc(OC(F)(F)F)ccc32)cc1` (0.833333 µM) gave a morphology score in test [1] of 0.0284. Also, the SARS-CoV-2 infection rate in test [2] is 102% (inactive).
In test [1], `CCOC(=O)Nc1cc2c(c(N)n1)N=C(c1ccccc1)[C@H](C)N2` [mivobulin] (10 µM) came in with a morphology score of -0.0939. The SARS-CoV-2 infection rate in test [2] was 112% (inactive).
The matching figures for `Cc1cc(/C=C/C#N)cc(C)c1Nc1ccnc(Nc2ccc(C#N)cc2)n1` [rilpivirine] (0.833333 µM): 0.136 and 111% (inactive).
On the same counts, the results for `COc1ccc(C(Cl)=C(c2ccc(OC)cc2)c2ccc(OC)cc2)cc1` [chlorotrianisene] (10 µM) are 0.0843 and 95.5% (inactive).
The molecule `Cc1nc2ccccn2c(=O)c1CCN1CCC(C(=O)c2ccc(F)cc2)CC1` [pirenperone] (10 µM) yielded a morphology score in test [1] of 0.172. Also, in test [2], the SARS-CoV-2 infection rate is 108% (inactive).
In test [1], `OCC(Br)(Br)Br` [tribromoethanol] (10 µM) gave a morphology score of -0.0304. Besides, in test [2], the SARS-CoV-2 infection rate is 118% (inactive).
On to `O=C(O)CCCCN(CCc1ccccc1OCc1ccc(CCc2ccccc2)cc1)Cc1ccc(C(=O)O)cc1` [cinaciguat] (10 µM), for which the morphology score in test [1] is -0.0659. In addition, the SARS-CoV-2 infection rate in test [2] is 102% (inactive).
In turn, `OC(c1ccc(-c2ccc(CN3CCN(Cc4ccncc4)CC3)cc2)c(F)c1)(C(F)(F)F)C(F)(F)F` (10 µM) returned a morphology score in test [1] of -0.228. Also, the SARS-CoV-2 infection rate in test [2] is 104% (inactive).
`CO[C@H]1C[C@@H]2CC[C@@H](C)[C@@](O)(O2)C(=O)C(=O)N2CCCC[C@H]2C(=O)O[C@H]([C@H](C)C[C@@H]2CC[C@H](n3cnnn3)[C@H](OC)C2)CC(=O)[C@H](C)/C=C(\C)[C@@H](O)[C@@H](OC)C(=O)[C@H](C)C[C@H](C)/C=C/C=C/C=C/1C` [zotarolimus] (0.833333 µM) showed a morphology score in test [1] of -0.292. Besides, in test [2], the SARS-CoV-2 infection rate is 119% (inactive).
The matching figures for `Clc1cccc(Cl)c1NC1=NCCN1` [clonidine] (10 µM): 0.0616 and 100% (inactive).
The matching figures for `C[C@]12C=CC(=O)C=C1CC[C@@H]1[C@@H]2C(=O)C[C@@]2(C)[C@H]1CC[C@]2(O)C(=O)CO` [prednisone] (10 µM): -0.177 and 108% (inactive).
As for `CC[C@@H](C(N)=O)N1CCCC1=O` [levetiracetam] (10 µM), the morphology score in test [1] is 0.0141. For the same molecule, the SARS-CoV-2 infection rate in test [2] was 109% (inactive).
Take `COc1ccc2[nH]c([S@@+]([O-])Cc3ncc(C)c(OC)c3C)nc2c1` [esomeprazole] (10 µM): the morphology score in test [1] is -0.181. In test [2], the SARS-CoV-2 infection rate is 110% (inactive).
On the same counts, the results for `O=C(O)c1ccc(O)c2ncccc12` (10 µM) are 0.022 and 102% (inactive).
Regarding `O=P(O)(O)C(Cl)(Cl)P(=O)(O)O` [clodronic-acid] (10 µM), in test [1], the morphology score is -0.00847. Further, the SARS-CoV-2 infection rate in test [2] was 92% (inactive).
On the same counts, the results for `O=S(=O)(O)Oc1ccc(C(c2ccc(OS(=O)(=O)O)cc2)c2ccccn2)cc1` [sodium-picosulfate] (10 µM) are 0.154 and 101% (inactive).
Take `CO/N=C1/C[C@@H](C(=O)NC[C@@H](O)c2ccccc2)N(C(=O)c2ccc(-c3ccccc3C)cc2)C1` [OT-R-antagonist-1] (10 µM): the morphology score in test [1] was 0.118. For the same molecule, the SARS-CoV-2 infection rate in test [2] was 98.5% (inactive).
